# According to publication doi:10.1101/2023.07.10.548322:
# Biological target: alpha-synuclein (aSyn) WT (human, UniProt P37840 1-140)
# Test: RNA Bind-n-Seq
# Conditions: ssRNA
row,Sequence,binding signal [enrichment score]
1,UUGGGCGGGUAG,49.1
2,AGUGGGGGGGUG,43.8
3,GGGGGUGGUGUU,49.1
4,UGAGUGGGUGGU,43.8
5,UGGGGUAUUGGG,43.8
6,GGGUGGGCGGGG,96
7,GGGGGGCUGAGG,43.8
8,UGGGGGGAGAAG,41.1
9,UGGGGGAUGAGG,46.4
10,GGGGAUGGUAGG,43.8
11,GUGCGGGGGGGC,43.8
12,GUGGGGAAGGGU,49.1
13,UGGGUGGGUGGG,46.4
14,GCGGGAGGGCGG,49.1
15,UGGAUGGCGGGG,43.8
16,UGGCGGGGUGGA,46.4
17,UGGGGAGUGGGU,51.8

row,Sequence,binding signal [enrichment score]
1,GAGUGGGUGGGA,43.8
2,GUGGGGGUGGAU,60.2
3,GGAGGCAGUGGG,41.1
4,GGUGUGGGUGUG,51.8
5,GUGUGGCGGAGG,46.4
6,GAGGUGGUAGGG,57.4
7,UGGGUUUGGGGG,46.4
8,GUGUAGGUGGGG,43.8
9,UGGGAGGGGAGU,43.8
10,UAGGUUGGGGGU,46.4
11,GUGGGGGGGGCA,43.8
12,GGCGGUUGUUGG,46.4
13,AGGGUGGCGGUG,49.1
14,GGAGGAGGCGGU,41.1
15,GGAGGAAGGGGA,41.1
16,GUGGAGAGGUGG,54.6
